In PubChem BioAssay (EPA / NIEHS):
“And” between values parts separate entries of the source, which are not always exact repeats. Equal entries are not always repeated. Where a structure was tested more than once in an assay, its records may differ in their call. The source made the active and inactive calls. The calls were made as follows: active = hit-call score of the fitted dose curve at least 0.9, where 1 is the maximum; inactive = score below 0.9.

Columns and labels:
[1] = ATG_ISRE_CIS: Attagene CIS-FACTORIAL HepG2 Assay for human Interferon Regulatory Factor 1 (IRF1) binding to an Interferon-Stimulated Response Element (ISRE) (AID 2282948); conditions: HepG2 ISRE cis-reporter (Attagene), mRNA transcription readout; actives raise or lower the signal
Method in brief: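 HepG2 cells transiently transfected with multiplexed cis-promoter reporter units; after 24 h compound exposure, reporter mRNA quantified by RT-PCR, FAM labelling, HpaI digestion and capillary electrophoresis. Bidirectional fit versus DMSO baseline.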

[2] = ATG_M_32_CIS: Attagene CIS-FACTORIAL HepG2 Assay for M32 Transcription Factor (Internal Marker) (AID 2282949); conditions: HepG2 Attagene cis-factorial M32 reporter, mRNA; actives raise or lower the signal;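 also: background control marker of the multiplexed CIS panel rather than a real target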
Method in brief: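 Internal background marker read-out: RT-PCR/capillary electrophoresis fluorescence of reporter transcripts from transiently transfected HepG2 cells after 24 h chemical exposure. Activity fitted bidirectionally relative to DMSO negative control.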

[3] = ATG_M_06_CIS: Attagene CIS-FACTORIAL HepG2 Assay for M06 Transcription Factor (Internal Marker) (AID 2282950); conditions: HepG2 Attagene CIS-FACTORIAL M06 internal marker reporter; actives raise or lower the signal
Method in brief: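 HepG2 liver cells, 24 h exposure. Reporter transcripts from transfected cis-element constructs quantified by RT-PCR/capillary electrophoresis fluorescence. Bidirectional curve fit against DMSO.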

[4] = target: Hepatocyte nuclear factor 6 (Homo sapiens) (UniProt Q9UBC0); experiment: ATG_HNF6_CIS: Attagene CIS-FACTORIAL HepG2 Assay for human Hepatocyte Nuclear Factor 6 (HNF6) (AID 2282952); conditions: HepG2 Attagene cis-factorial HNF6 reporter transcription; actives raise or lower the signal
Sequence of Hepatocyte nuclear factor 6 (Homo sapiens) (Q9UBC0 whole entry, looked up, the tested form may be a part): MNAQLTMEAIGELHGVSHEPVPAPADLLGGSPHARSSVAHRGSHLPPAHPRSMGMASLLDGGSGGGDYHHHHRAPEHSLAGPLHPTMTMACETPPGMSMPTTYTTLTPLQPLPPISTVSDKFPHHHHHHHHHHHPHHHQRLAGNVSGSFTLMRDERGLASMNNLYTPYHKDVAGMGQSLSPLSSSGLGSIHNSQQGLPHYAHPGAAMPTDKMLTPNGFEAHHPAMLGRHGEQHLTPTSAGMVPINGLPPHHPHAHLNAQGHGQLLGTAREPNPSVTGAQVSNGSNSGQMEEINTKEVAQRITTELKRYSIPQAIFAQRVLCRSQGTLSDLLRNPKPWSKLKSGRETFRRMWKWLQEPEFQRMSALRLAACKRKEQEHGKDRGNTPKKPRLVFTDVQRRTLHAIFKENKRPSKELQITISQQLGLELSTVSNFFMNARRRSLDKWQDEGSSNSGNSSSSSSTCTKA
Method in brief: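 HepG2 cells transiently transfected with cis-element-driven multiplexed reporter units measuring endogenous transcription factor activity. After 24 h exposure, reporter mRNA quantified by RT-PCR, FAM-labelled fragments and capillary electrophoresis; bidirectional fitting versus DMSO.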

[5] = target: Heat shock factor protein 1 (Homo sapiens) (UniProt Q00613); experiment: ATG_HSE_CIS: Attagene CIS-FACTORIAL HepG2 Assay for human Heat Shock Transcription Factor 1 (HSE) (AID 2282953); conditions: HepG2 HSE cis-reporter, Attagene RNA transcription; actives raise or lower the signal
Sequence of Heat shock factor protein 1 (Homo sapiens) (Q00613 whole entry, looked up, the tested form may be a part): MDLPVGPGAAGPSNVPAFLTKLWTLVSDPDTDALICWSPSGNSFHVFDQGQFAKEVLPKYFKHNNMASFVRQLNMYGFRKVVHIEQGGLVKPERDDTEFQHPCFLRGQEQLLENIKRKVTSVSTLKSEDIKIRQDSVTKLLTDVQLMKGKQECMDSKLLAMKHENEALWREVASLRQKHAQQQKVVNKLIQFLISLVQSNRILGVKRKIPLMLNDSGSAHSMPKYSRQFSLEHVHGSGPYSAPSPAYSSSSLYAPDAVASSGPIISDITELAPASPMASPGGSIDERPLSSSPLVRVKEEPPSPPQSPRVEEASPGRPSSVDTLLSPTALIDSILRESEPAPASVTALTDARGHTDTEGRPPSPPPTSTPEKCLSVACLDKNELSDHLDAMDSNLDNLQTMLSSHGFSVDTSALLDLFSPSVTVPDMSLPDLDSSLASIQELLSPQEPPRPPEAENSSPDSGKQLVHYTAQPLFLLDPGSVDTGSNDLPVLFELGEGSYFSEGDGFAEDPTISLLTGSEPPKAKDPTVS
Method in brief: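 Endogenous transcription factor activity captured via cis-promoter reporter units transfected into HepG2; treatment lasted 24 h. Fluorescence intensity of reporter fragments analysed with bidirectional curve fitting, DMSO baseline.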

[6] = ATG_MRE_CIS: Attagene CIS-FACTORIAL HepG2 Assay for human Metal Responsive Element (MRE) (AID 2282954); conditions: HepG2 MRE cis-reporter transcription, Attagene multiplex; actives raise or lower the signal
Method in brief: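 After a 24 h chemical exposure, transiently transfected HepG2 cells yield RNA whose reporter sequences are amplified, FAM-labelled and sized by capillary electrophoresis. Curves are fitted bidirectionally relative to DMSO.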

[7] = ATG_PBREM_CIS: Attagene CIS-FACTORIAL HepG2 Assay for human Phenobarbital-responsive Enhancer Module (PBREM) (AID 2282955); conditions: HepG2 PBREM cis-reporter, Attagene multiplexed transcription; actives raise or lower the signal
Method in brief: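 Readout: reporter mRNA, fluorescent RT-PCR fragments separated by capillary electrophoresis. System: HepG2 transiently transfected with cis-regulated reporter units. Exposure: 24 h. Analysis: bidirectional, DMSO baseline.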

[8] = target: Paired box protein Pax-6 (Homo sapiens) (UniProt P26367); experiment: ATG_Pax6_CIS: Attagene CIS-FACTORIAL HepG2 Assay for human Paired Box 6 (PAX6) (AID 2282956); conditions: HepG2 CIS-FACTORIAL PAX6 reporter transcription, RNA readout; actives raise or lower the signal
Sequence of Paired box protein Pax-6 (Homo sapiens) (P26367 whole entry, looked up): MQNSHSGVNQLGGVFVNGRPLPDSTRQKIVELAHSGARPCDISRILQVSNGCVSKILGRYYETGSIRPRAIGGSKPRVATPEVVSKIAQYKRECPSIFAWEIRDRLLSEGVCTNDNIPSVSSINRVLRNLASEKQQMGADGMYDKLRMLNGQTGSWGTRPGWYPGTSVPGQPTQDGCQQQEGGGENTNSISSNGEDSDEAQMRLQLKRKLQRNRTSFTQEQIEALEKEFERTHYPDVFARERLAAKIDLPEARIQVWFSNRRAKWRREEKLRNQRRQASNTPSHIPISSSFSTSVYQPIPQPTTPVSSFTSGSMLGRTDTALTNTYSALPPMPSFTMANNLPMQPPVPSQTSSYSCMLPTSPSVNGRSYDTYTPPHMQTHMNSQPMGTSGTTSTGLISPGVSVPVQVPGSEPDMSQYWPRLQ
Method in brief: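 HepG2 cells transiently transfected with multiplexed cis-promoter reporter units (endogenous TF activity) were dosed for 24 h. Reporter mRNA was quantified by RT-PCR, 6-FAM labeling, HpaI digestion and capillary electrophoresis; bidirectional fitting versus DMSO baseline.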

[9] = target: Hypoxia-inducible factor 1-alpha (Homo sapiens) (UniProt Q16665); experiment: ATG_HIF1a_CIS: Attagene CIS-FACTORIAL HepG2 Assay for human Hypoxia Inducible Factor 1 (HIF1A) (AID 2282951); conditions: HepG2 Attagene cis-factorial HIF1a reporter transcription; actives raise or lower the signal
Sequence of Hypoxia-inducible factor 1-alpha (Homo sapiens) (Q16665 whole entry, looked up): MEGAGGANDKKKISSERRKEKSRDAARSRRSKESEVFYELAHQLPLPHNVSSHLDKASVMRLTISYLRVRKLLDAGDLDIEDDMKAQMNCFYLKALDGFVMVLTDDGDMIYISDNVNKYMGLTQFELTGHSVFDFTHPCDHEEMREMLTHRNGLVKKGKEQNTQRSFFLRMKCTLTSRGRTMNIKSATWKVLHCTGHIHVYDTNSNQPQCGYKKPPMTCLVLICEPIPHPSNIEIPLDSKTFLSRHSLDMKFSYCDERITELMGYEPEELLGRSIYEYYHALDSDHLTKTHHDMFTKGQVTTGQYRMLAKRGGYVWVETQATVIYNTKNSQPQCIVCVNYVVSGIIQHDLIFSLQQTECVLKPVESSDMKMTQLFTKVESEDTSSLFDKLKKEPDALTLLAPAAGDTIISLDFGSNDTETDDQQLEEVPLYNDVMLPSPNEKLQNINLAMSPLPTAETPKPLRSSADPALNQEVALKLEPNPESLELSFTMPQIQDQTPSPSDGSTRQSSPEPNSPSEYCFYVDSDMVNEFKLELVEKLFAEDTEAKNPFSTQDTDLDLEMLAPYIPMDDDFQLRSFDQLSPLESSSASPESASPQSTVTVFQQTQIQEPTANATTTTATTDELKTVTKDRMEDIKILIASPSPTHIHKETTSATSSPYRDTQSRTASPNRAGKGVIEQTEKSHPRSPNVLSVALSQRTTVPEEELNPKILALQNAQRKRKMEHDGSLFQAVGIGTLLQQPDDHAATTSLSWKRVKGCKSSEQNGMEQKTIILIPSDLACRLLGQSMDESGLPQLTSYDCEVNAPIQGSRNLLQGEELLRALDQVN
Method in brief: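 Endogenous-TF cis reporter readout, human HepG2 cells, 24 h incubation; mRNA detected via RT-PCR and capillary electrophoresis fluorescence; DMSO-normalised bidirectional fitting.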

[10] = ATG_GRE_CIS: Attagene CIS-FACTORIAL HepG2 Assay for human Glucocorticoid Response Elements (GRE) (AID 2282947); conditions: HepG2 GRE cis-reporter, Attagene multiplex mRNA; AC50: actives raise or lower the signal unless noted; outcome: actives raise or lower the signal unless noted
Method in brief: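 Assay uses human hepatoma HepG2 cells transfected with cis-promoter reporter units, exposed 24 h. mRNA from reporters detected by RT-PCR plus capillary electrophoresis; DMSO serves as negative control and baseline.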

Measured: AC50

Cc1cc(=O)oc2cc(O)ccc12
inactive: [1] | [2] | [3] | [4] | [5] | [6] | [7] | [8]
active: [7] 42.3 µM

O=C1NS(=O)(=O)c2ccccc21
not listed: [5] | [7] | [10]
inactive: all other assays above

CCCCCCCCCCCC(=O)O
inactive: [1] | [2] | [3] | [9] | [4] | [5] | [6] | [8]
active: [1] 146 µM | [6] 181 µM

CC(=O)Nc1ccc(O)cc1
not listed: [4] | [9] | [10]
inactive: all other assays above

CCCCCCCCCCCC
not listed: [7]
inactive: all other assays above

CCCCC(CC)C(=O)O (centres undefined)
not listed: [7] | [10]
inactive: all other assays above

CC(C)[C@@H]1CC[C@@H](C)C[C@H]1O
not listed: [5] | [10]
inactive: all other assays above

CCOC(=O)c1nc(C(Cl)(Cl)Cl)n(-c2ccc(Cl)cc2Cl)n1
active: [10] 169 µM | [1] 53.2 µM | [2] 63.9 µM | [4] 160 µM | [5] 65.8 µM | [6] 74.7 µM | [7] 100 µM
inactive: [3] | [9] | [8]

O=C(c1ccccc1)c1ccccc1
not listed: [4] | [7]
inactive: all other assays above

O=C1OC(=O)C(F)(F)C1(F)F
inactive: all assays above

CN(C)CCOC(c1ccccc1)c1ccccc1
active: [1] 100 µM
not listed: [4] | [7] | [9]
inactive: all other assays above

c1cnc2c(c1)ccc1cccnc12
inactive: [10] | [2] | [3] | [4] | [5] | [6] | [7] | [8]
active: [1] 7.67 µM and 7.15 µM | [5] 144 µM | [7] 100 µM

Cc1ccc(C)c(S(=O)(=O)O)c1
not listed: [10]
inactive: all other assays above

CCOCCOCC
inactive: all assays above

CCC(C)c1ccccc1O (centres undefined)
inactive: all assays above

O=C(O)C(=O)O
inactive: all assays above

O=C1OC2(c3ccccc31)c1cc(I)c(O)c(I)c1Oc1c2cc(I)c(O)c1I
inactive: [1] | [2] | [3] | [9] | [4] | [5] | [6] | [7] | [8]
active: [9] 21.2 µM and 34.4 µM | [6] 36.3 µM and 35.2 µM | [7] 21 µM and 18.6 µM | [8] 37.6 µM

O=C(NO)c1ccccc1
active: [1] 44.4 µM [middle of 4 runs]
not listed: [7]
inactive: all other assays above

CCCCc1oc2ccccc2c1C(=O)c1cc(I)c(OCCN(CC)CC)c(I)c1
active: [10] 141 µM | [2] 127 µM | [3] 89.1 µM | [9] 7.78 µM | [6] 18.3 µM | [8] 20.2 µM
inactive: [1] | [5]

O=c1cc(-c2ccccc2)oc2ccc3ccccc3c12
not listed: [10]
inactive: all other assays above

Cc1ccc(S(=O)(=O)O)cc1
not listed: [5] | [7] | [10]
inactive: all other assays above

CS(=O)(=O)c1ccc([C@@H](CC2CCCC2)C(=O)Nc2cnccn2)cc1Cl
active: [1] 30.2 µM | [9] 64.4 µM | [5] 150 µM | [6] 113 µM | [8] 73.9 µM
inactive: [10] | [2] | [3] | [7]

CCOC(=O)CN[C@@H](C(=O)N1CC[C@H]1C(=O)NCc1ccc(/C(N)=N/O)cc1)C1CCCCC1
inactive: all assays above

CC[N+](CC)(CC)Cc1ccccc1
inactive: all assays above

CN(Cc1cnc2nc(N)nc(N)c2n1)c1ccc(C(=O)N[C@@H](CCC(=O)O)C(=O)O)cc1
not listed: [9] | [10]
inactive: all other assays above

Cc1ccccc1C(OCCN(C)C)c1ccccc1 (centres undefined)
active: [6] 151 µM
inactive: [10] | [1] | [2] | [3] | [4] | [5] | [6] | [7] | [8]

N=C(N)c1ccc(OCCCCCOc2ccc(C(=N)N)cc2)cc1
active: [1] 57.9 µM | [9] 113 µM | [6] 65.2 µM | [8] 101 µM
not listed: [7]
inactive: all other assays above

NCCN
not listed: [7] | [10]
inactive: all other assays above

CC1=NN(c2ccccc2)C(=O)C1
not listed: [7] | [9]
inactive: all other assays above

O=C(CCCN1CCC(O)(c2ccc(Cl)cc2)CC1)c1ccc(F)cc1
inactive: [1] | [3]
active: [10] 52 µM | [2] 62.4 µM | [6] 33.4 µM | [8] 51.2 µM

CCCCC=O
not listed: [7]
inactive: all other assays above

CC(C)c1c(C(=O)Nc2ccccc2)c(-c2ccccc2)c(-c2ccc(F)cc2)n1CC[C@@H](O)C[C@@H](O)CC(=O)O
inactive: [10] | [1] | [2] | [3] | [5] | [7] | [8]
active: [9] 57.9 µM and 22.5 µM | [6] 61.4 µM and 34.3 µM | [7] 25.3 µM | [8] 94.5 µM

CCC1CO1 (centres undefined)
not listed: [7]
inactive: all other assays above

C[C@]12CC[C@@H]3c4ccc(O)cc4CC[C@H]3[C@@H]1C[C@@H](O)[C@@H]2O
not listed: [7]
inactive: all other assays above

O=S(=O)(O)c1ccccc1
not listed: [7]
inactive: all other assays above
